From PubChem BioAssay (NCI)
Compounds without any hit were thinned out: in the full panel of roughly 83,000, 20% have a hit.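 Single-concentration screen, 48 h exposure, 96-well plates. Endpoint: percent growth. Below 10 = active.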 Active and inactive are the calls of the source.

Assays:
Experiment in all cases: NCI-60 one-dose screen, 48 h (100 = growth as untreated, 0 = no growth, -100 = all killed)
Conditions in all cases: 10 µM unless noted
[1] = tested on: EKVX NSCLC
[2] = tested on: SN12C renal
[3] = tested on: UO-31 renal
[4] = tested on: TK-10 renal
[5] = tested on: ACHN renal
[6] = tested on: CAKI-1 renal
[7] = tested on: A498 renal
[8] = tested on: CCRF-CEM leukemia
[9] = tested on: MOLT-4 leukemia

Measured: growth

CC(C)Nc1cc(-c2c[nH]c(C(=O)N[C@H](CO)c3cccc(Cl)c3)c2)c(Cl)cn1
inactive: [1] 38.9% | [2] 52.2% | [3] 18.2% | [4] 16.2% | [5] 31% | [6] 35.3% | [8] 26.1% | [9] 12.6%
active: [7] 4.24%

Cn1ncc(Cl)c1-c1cc(C(=O)N[C@H](CN)Cc2ccc(F)c(F)c2)oc1Cl
inactive: [2] 16.5%
active: [1] 6.1% | [3] -19.8% | [4] -91% | [5] 4.47% | [6] -34.2% | [7] -78.9% | [8] 3.82% | [9] -4.62%

CC(=O)O[C@]1(C)C[C@H](O)[C@]2(O)C=CO[C@H](O[C@@H]3O[C@H](CO)[C@@H](O)[C@H](O)[C@H]3O)[C@@H]21
inactive: [1] 92.7% | [2] 101% | [3] 90.6% | [4] 95.9% | [5] 108% | [6] 102% | [7] 110% | [8] 109% | [9] 97.5%

Cc1nc(Nc2n[nH]c3c2CN(C(=O)N[C@H](CN(C)C)c2ccccc2)C3(C)C)c2sccc2n1
active: [2] -6.2% | [3] -11.3% | [4] -30.1% | [5] 3.72% | [6] -5.88% | [7] -72.9% | [8] 1.05% | [9] -0.869%
inactive: [1] 12.9%

O=C(Cn1ccnc1)Nc1ccc(-c2nc3ccccc3s2)cc1
inactive: [1] 61.4% | [2] 84.6% | [3] 60.4% | [4] 81.8% | [5] 90.3% | [6] 66.2% | [7] 57.5% | [8] 69.1% | [9] 68.1%

C#Cc1cccc(Nc2ncnc3cc(OCCOC)c(OCCOC)cc23)c1
active: [4] -6.62% | [6] 6.29%
inactive: [1] 39.6% | [2] 50.5% | [3] 17.3% | [5] 11.3% | [7] 20.2% | [8] 71.2% | [9] 56.1%

CC(=O)CC1CCCC1c1ccc2ccccc2c1 (stereo not drawn)
inactive: [1] 102% | [2] 105% | [3] 84.7% | [4] 91.5% | [5] 101% | [6] 98.6% | [7] 97.6% | [8] 97.6% | [9] 99.2%

CN(C)C[C@@H]1CCn2cc(c3ccccc32)C2=C(C(=O)NC2=O)c2cn(c3ccccc23)CCO1
inactive: [1] 30.5% | [4] 11.5%
active: [2] -59.7% | [3] -49.1% | [5] -89.9% | [6] -3.96% | [7] -4.95% | [8] -0.337% | [9] -4.3%

CSc1nc2ncncc2[nH]1
inactive: [1] 91.2% | [2] 91.4% | [3] 90.7% | [4] 102% | [5] 104% | [6] 621% | [7] 78.2% | [8] 97.7% | [9] 95%

C=C1CC[C@@H]2[C@](C)(COC(C)=O)[C@H](OC(C)=O)CC[C@@]2(C)[C@@H]1C/C=C1/C(=O)OC[C@H]1OC(C)=O
inactive: [1] 103% | [2] 33.4% | [3] 62.8% | [4] 16.9% | [5] 19.5% | [6] 81.5% | [7] 90.6%
active: [8] -11.4% | [9] -6.05%

O=C(NC[C@H](O)CO)c1ccncc1Nc1ccc(I)cc1F
active: [7] -21.9%
inactive: [1] 45.1% | [2] 60.3% | [3] 35.1% | [4] 40.5% | [5] 41.4% | [6] 32.7% | [8] 102% | [9] 90.3%

O=C(Cc1ccc(/C=C/C(=O)c2ncc[nH]2)cc1)Nc1ccc(S(F)(F)(F)(F)F)cc1
inactive: [1] 96.9% | [2] 80.3% | [3] 60.7% | [4] 107% | [5] 95.8% | [6] 81.7% | [7] 88.3% | [8] 41.9% | [9] 53.4%

COC(=O)[C@H](Cc1ccccc1)NC(=O)[C@@H](OC)[C@@H]1Cc2cc3cc(OC4CC(OC5CC(O)C(O)C(C)O5)C(O)C(C)O4)c(C)c(O)c3c(O)c2C(=O)[C@H]1OC1CC(OC2CC(OC3CC(C)(O)C(O)C(C)O3)C(O)C(C)O2)C(O)C(C)O1 (stereo partly drawn)
inactive: [6] 15.3%
active: [1] -2.04% | [2] 4.42% | [3] -7.79% | [4] 6.76% | [5] -8.69% | [7] -40.3% | [8] 4.07% | [9] -5.77%

C[C@@H](NC(=O)c1ncnc(N)c1Cl)c1ncc(C(=O)Nc2cc(C(F)(F)F)c(Cl)cn2)s1
inactive: [1] 101% | [2] 82.6% | [3] 52.8% | [4] 77.4% | [5] 74.5% | [6] 74.2% | [7] 59.6% | [8] 78.5% | [9] 70.8%

COc1ccc(/C(C)=C(\c2ccc(Cl)cc2)c2ccc(OCCN3CCCCCC3)cc2)cc1
inactive: [1] 56.7% | [2] 55.3% | [3] 46% | [4] 73.8% | [5] 67.3% | [6] 66.6% | [7] 78.4% | [8] 43.9% | [9] 40.2%

O=C(CNc1nc(-c2ccc(Cl)cc2)cs1)Nc1ccc(-c2nc3ccccc3s2)cc1
inactive: [1] 102% | [2] 101% | [3] 75% | [4] 66.5% | [5] 105% | [6] 94.2% | [7] 102% | [8] 93% | [9] 92.7%

Cc1cccc(Cl)c1NC(=O)c1cnc(Nc2cc(N3CCOCC3)cc(S(C)(=O)=O)c2)s1
inactive: [1] 27.7% | [2] 28.6% | [8] 72.7% | [9] 24.8%
active: [3] 2.76% | [4] -64.6% | [5] -2.99% | [6] -27.7% | [7] -13.6%

Cn1ccnc1C(=O)/C=C/c1ccc(CC(=O)Nc2ccc(Br)cc2)cc1
active: [2] 1.07% | [9] 2.44%
inactive: [1] 22.6% | [3] 22.7% | [4] 49.5% | [5] 40.3% | [6] 34.9% | [7] 73.8% | [8] 11.9%

CC(=O)Nc1cccc(-n2c(=O)n(C3CC3)c(=O)c3c(Nc4ccc(I)cc4F)n(C)c(=O)c(C)c32)c1
inactive: [1] 46% | [2] 49.7% | [3] 12% | [4] 21.8% | [5] 42% | [6] 27.1% | [8] 68.5% | [9] 65.5%
active: [7] -34.4%

O=C(NOCCO)c1cc(CN2OCCCC2=O)c(F)c(F)c1Nc1ccc(I)cc1F
active: [7] -33%
inactive: [1] 46% | [2] 49.5% | [3] 15% | [4] 36.4% | [5] 49.5% | [6] 40.8% | [8] 101% | [9] 76.6%

CO[C@H]1C[C@@H]2CC[C@@H](C)[C@@](O)(O2)C(=O)C(=O)N2CCCC[C@H]2C(=O)O[C@H]([C@H](C)C[C@@H]2CC[C@@H](O)[C@H](OC)C2)CC(=O)[C@H](C)/C=C(\C)[C@@H](O)[C@@H](OC)C(=O)[C@H](C)C[C@H](C)\C=C/C=C/C=C/1C
inactive: [1] 35.8% | [2] 44.3% | [3] 20.7% | [4] 43.5% | [5] 39.5% | [6] 39.6% | [7] 13.8% | [8] 22.1%
active: [9] 6.08%

COc1ccc(-c2ccc3c(N4CCOC[C@@H]4C)nc(N4CCOC[C@@H]4C)nc3n2)cc1CO
inactive: [8] 16.4% | [9] 11.6%
active: [1] 7.48% | [2] 9.9% | [3] -13% | [4] -30.8% | [5] 5.54% | [6] -14.6% | [7] -35.4%

O=C1OCC2=C1C(c1cccc(F)c1)c1cc3c(cc1N2CCO)OCCO3 (stereo not drawn)
active: [8] 7.52% | [9] 7.49%
inactive: [1] 37.5% | [2] 31% | [3] 42.1% | [4] 57.7% | [5] 23.9% | [6] 31.8% | [7] 13.4%

CCc1nc(C(N)=O)c(Nc2ccc(N3CCC(N4CCN(C)CC4)CC3)c(OC)c2)nc1NC1CCOCC1
inactive: [1] 46.6% | [2] 29.2% | [4] 25.4% | [5] 29% | [6] 20.2% | [9] 17.2%
active: [3] 4.67% | [7] -92.6% | [8] 6.04%

N#CC[C@H](C1CCCC1)n1cc(-c2ncnc3[nH]ccc23)cn1
inactive: [1] 82.7% | [2] 66.3% | [3] 26.8% | [4] 41.5% | [5] 52.1% | [6] 34.9% | [7] 64% | [8] 58.5% | [9] 56.1%

Cc1c(N)ccc(-c2ccc(N)c(C)c2S(=O)(=O)O)c1S(=O)(=O)O
inactive: [1] 111% | [2] 106% | [3] 88% | [4] 98.6% | [5] 108% | [6] 116% | [7] 100% | [8] 102% | [9] 102%

CO[C@H]1C[C@@H]2CC[C@@H](C)[C@@](O)(O2)C(=O)C(=O)N2CCCC[C@H]2C(=O)O[C@H]([C@H](C)C[C@@H]2CC[C@@H](OP(C)(C)=O)[C@H](OC)C2)CC(=O)[C@H](C)/C=C(\C)[C@@H](O)[C@@H](OC)C(=O)[C@H](C)C[C@H](C)\C=C/C=C/C=C/1C
active: [7] 2.06%
inactive: [1] 49.8% | [2] 53.9% | [3] 27.3% | [4] 46% | [5] 54.4% | [6] 50.1% | [8] 37.2% | [9] 28.8%
